Bioassay records: PubChem, National Center for Advancing Translational Sciences (NCATS)
SMN2 splice enh – SMN2 splice variant enhancement; Potency, µM (doses to about 46.1 µM), without a hit: top-dose activity change, positive = activation, most hits filed as activators; HEK293 SMN2-luciferase splicing reporter, luminescence, 30-36 h; hit rate 2.8% among 210,000; also: % of control where 0% means no effect; nearly all actives have a fitted effect of over 55% in size
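qHTS luciferase splicing reporter: luminescence rises when SMN2 exon 7 is included in transfected HEK293 cells. Compound exposure lasted 30-36 h at 37C, with 4.5 mM final sodium butyrate as control, followed by a ONE-Glo read.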
NPC1 promoter act – activates the NPC1 promoter | Huh7 NPC1 promoter luciferase reporter, 24 h | Potency, µM (doses to about 9.22 µM), without a hit: at the top dose activation, most hits filed as activators | hit rate 2.4% among 320,000; also: % of control where 0% means no effect; nearly all actives have a fitted effect of over 60% in size
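NPC1 promoter–luciferase Huh7 cells; 24 h compound; luminescence.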
Rab9 prom act – activators of Rab9 promoter | Huh7 Rab9 promoter-luciferase reporter, luminescence, 24 h | Potency, µM (series often up to 9.22 µM), for inactives: at the top dose activation, negative = inhibition, most hits filed as activators | hit rate 2.8% among 320,000 | AID 485297; also: % of control where 0% means no effect; nearly all actives have a fitted effect of over 60% in size
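Cells were plated at 1500 per well in reduced-serum medium with 10% FBS and left 2 h. Compound in DMSO was then added for 24 h at 37 °C. Reporter signal was read by luminescence after 10 min with luciferase detection reagent.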
ELG1 genotox – inducers of genotoxicity in HEK293T ELG1-luciferase cells | Potency, µM (top dose mostly 46 µM), without a hit: at the top dose activity change, positive = activation, most hits filed as activators | hit rate 1.3% among 330,000 | HEK293T ELG1-luciferase reporter, luminescence, 16 h | AID 504466; also: % of control where 0% means no effect; nearly all actives have a fitted effect of over 60% in size
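Cells (2,000/well) expressing the ELG1-luciferase fusion are dosed by pin tool and kept 16 hr at 37 °C, 5% CO2. Signal comes from ONE-Glo luciferase reagent after 30 min at room temperature.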
FLuc counter – inhibits or activates purified firefly luciferase, miR-21 counter-screen | Potency, µM (doses to about 57.5 µM), for inactives: at the top dose activity change, negative = inhibition, usual class: inhibitors | hit rate 6.9% among 360,000 | purified FLuc, Km substrates, luminescence inhibition;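 also: plate controls were vehicle for no effect and reference inhibitor for full effect; nearly all actives have a fitted effect of over 55% in size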
Target sequence (P08659 whole entry, looked up): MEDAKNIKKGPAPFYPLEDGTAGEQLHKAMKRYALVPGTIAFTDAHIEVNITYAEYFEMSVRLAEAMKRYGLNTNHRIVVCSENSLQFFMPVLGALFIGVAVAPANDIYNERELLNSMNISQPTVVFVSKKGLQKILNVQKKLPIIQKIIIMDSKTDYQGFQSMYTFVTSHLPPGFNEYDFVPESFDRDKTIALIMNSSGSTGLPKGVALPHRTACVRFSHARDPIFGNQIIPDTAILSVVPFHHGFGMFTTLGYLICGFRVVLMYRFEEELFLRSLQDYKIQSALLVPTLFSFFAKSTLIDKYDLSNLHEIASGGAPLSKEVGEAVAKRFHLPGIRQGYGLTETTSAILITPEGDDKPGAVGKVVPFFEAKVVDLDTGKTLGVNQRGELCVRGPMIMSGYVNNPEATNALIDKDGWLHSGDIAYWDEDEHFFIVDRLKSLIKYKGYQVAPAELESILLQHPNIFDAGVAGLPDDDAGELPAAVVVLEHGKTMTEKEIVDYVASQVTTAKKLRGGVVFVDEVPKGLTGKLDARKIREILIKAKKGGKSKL
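Biochemical qHTS of compounds, final roughly 60 µM downward over six points, against 10 nM purified firefly luciferase using Km concentrations of substrates (10 uM D-luciferin, 10 uM ATP) in Tris acetate pH 7.5 buffer; luminescence output.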
p53 reactivator – restores transcriptional activity of mutant p53 | Potency, µM (titrated, usually from 92.2 µM), for inactives: at the highest dose activity change, positive = activation, usual class: activators | hit rate 0.063% among 320,000 | H1299 p53-A138V BP100-luciferase reporter, luminescence, 24 h; also: % of control where 0% means no effect; nearly all actives have a fitted effect of over 45% in size
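H1299 (p53-null), stable ts p53-A138V + BP100-Luc; 1000 cells/well, Opti-MEM/10% FBS; cpd 4 pt, 1:5; 24 h, 37 deg C, 5% CO2; detection reagent 10 min RT; luminescence.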
Numbers without * were called inactive; ? = inconclusive; . = no result given; [ ] = dose if it differs, or a comment. Compounds with a hit are over-represented: about 7.4% of the library has one in this group of screens. Calls follow the shape of the dose curve; as a rule, active = well fitted curve in the direction sought with a large enough effect; inconclusive = small, poorly fitted or top-dose-only effect, or another doubt; inactive = no such curve, though single readings can be large; an effect the other way counts as inactive or inconclusive. Potency is read from the fitted curve at half-maximal effect.

SMILES	SMN2 splice enh	NPC1 promoter act	Rab9 prom act	ELG1 genotox	FLuc counter	p53 reactivator
CC(=O)/C=C(\C)N=Nc1c(O)[nH]c2ccccc12	.	-0.6%	-0.7%	7.9%	13.5µM*	13.6%
COCC(C)n1c(C)cc(C(=O)CSc2ncccn2)c1C (stereo not given)	11.2µM*	3.16µM*	3.98µM*	?	15.1µM*	-3.8%
O=C(O/N=C/c1ccc2c(c1)OCO2)c1ccccc1Cl	2.7%	5.4%	4.7%	1.7%	0.953µM*	2.6%
Cc1cccnc1NC(=S)NC(=O)c1oc2ccccc2c1C	.	1.78µM*	3.16µM*	?	19µM*	?
COc1ccc(/C=C2/CCOC2=O)cc1	-2.7%	5.6%	-3.3%	1.9%	-18.0%	12.8%
O=C(c1cc2c(s1)-c1ccccc1OC2)N1CCc2ccccc2C1	20µM*	10.8%	20.9%	16.6%	?	21.4%
COC1C=CO[C@@]2(C)Oc3c(C)c(O)c4c(O)c(c5c(nc6cc(C)ccn65)c4c3C2=O)NC(=O)/C(C)=C\C=CC(C)C(O)[C@@H](C)C(O)C(C)[C@@H](OC(C)=O)C1C (stereo not given in full)	7.5%	.	.	.	.	.
O=C(OCc1nnc(-c2ccccc2)o1)c1cc(S(=O)(=O)N2CCOCC2)c(Cl)cc1Cl	?	-3.8%	6.8%	18.4µM*	-1.8%	9.2%
C1CCC(C(C[C@@H]2CCCCN2)C2CCCCC2)CC1	-8.9%[20.6 µM]	.	.	.	.	.
Cc1ccc(Cn2cc(-c3ccccc3)nn2)cc1	.	?	?	?	?	20.0%
O=Cc1cn(-c2ccccc2)nc1-c1ccc(F)cc1	.	21.8%	5.3%	-5.8%	12µM*	3.4%
O=C(N=Nc1c(O)[nH]c2ccccc12)c1ccc(CN2CCOCC2)cc1	-11.4%	-1.3%	-6.5%	-5.3%	?	2.5%
CC(Sc1nnc(NC2CCCCC2)s1)C(=O)Nc1ccc2c(c1)C(=O)c1ccccc1C2=O (stereo not given)	10µM*	?	?	4.1%	?	?
Cc1cccc(-n2ncc3c(N(C)Cc4ccccc4)ncnc32)c1	.	3.98µM*	3.55µM*	?	2.39µM*	?
CSc1nnc2c(n1)[nH]c1c(C)cccc12	-32.4%	4.3%	7.2%	-5.9%	?	3.7%
Cc1c(C(=O)N2CCCC2)c(S(=O)(=O)N2CCN(c3ccccc3F)CC2)c(C)n1C	.	-8.1%	-0.9%	-0.9%	-0.3%	2.6%
O=C(Nc1ccccc1Cl)C(=O)c1cn(CC(=O)N2CCOCC2)c2ccccc12	.	3.55µM*	2.51µM*	?	0.379µM*	27.8%
Cc1cc(C)n(CCc2nc(-c3ccc(-c4ccccc4)cc3)cs2)n1	-49.0%	24.4%	22.3%	?	6.75µM*	11.2%
Cc1ccccc1OCC(=O)N/N=C/c1c(C)nn(-c2ccccc2)c1Cl	17.1%	-6.2%	-7.7%	-0.4%	?	8.0%
CCOC(=O)CSc1nc(C)c2cc(OC)ccc2n1	40.9%	-4.8%	2.2%	?	23.9µM*	23.2%
C#CCOc1ccc(-c2nnc(Nc3ccc(NC(C)=O)cc3)c3ccccc23)cc1	-13.6%	.	.	.	-15.8%	.
CC(C)c1ccc(-n2nc3ccc(N)cc3n2)cc1	.	0.891µM*	0.447µM*	?	0.151µM*	12.3%
Cc1nc2c3ccccc3nc(NNC(=O)CCC(=O)N3CCCC(C)C3)n2n1 (stereo not given)	.	-4.4%	-1.0%	-2.5%	-0.7%	-2.4%
Cc1c(C(=O)Nc2cccc([N+](=O)[O-])c2)sc2ncn(CC(=O)N3CCOCC3)c(=O)c12	.	0.8%	-2.1%	-3.0%	-0.2%	-16.2%
Cc1ccccc1-c1nnc(SCC(=O)Nc2ccc3c(c2)OCCO3)n1N	-4.7%	0.4%	-2.6%	2.5%	-6.0%	0.9%
SMILES	SMN2 splice enh	NPC1 promoter act	Rab9 prom act	ELG1 genotox	FLuc counter	p53 reactivator
COc1ccc(/C=C2\SC(=S)N(CC3CCCO3)C2=O)cc1 (stereo not given)	.	6.0%	25.1%	9.6%	10.7µM*	20.3%
C(=N\n1cnnc1)/c1ccc(OCc2ccccc2)cc1	-26.2%	-0.2%	7.6%	?	?	16.9%
CCc1ccc(NC(=S)N2CCN(C)CC2)cc1	.	29.2%	?	?	6.01µM*	?
Cc1ccc(C(=O)/C=C/NCc2ccc(F)cc2)cc1	29.3%	-3.2%	4.8%	9.9%	16.9µM*	19.0%
Cc1ccc(-c2csc(NC(=O)c3ccccc3Cl)c2C(=O)O)cc1	.	-4.8%	4.5%	0.6%	26.9µM*	6.6%
CN(C)c1ccc(/C=N/NC(=O)c2ccnn2C)cc1	.	2.51µM*	0.501µM*	?	5.36µM*	1.8%
Cc1ccccc1C(=O)NCCCCc1ccccc1	-2.1%	2.9%	-0.3%	-1.2%	-7.4%	9.6%
Cc1ccc(N2C(=O)CC(Cc3cc(C)cc(C)c3)C2=O)cc1 (stereo not given)	-2.8%	-6.0%	-5.0%	-5.2%	2.3%	-0.5%
Cc1ccsc1/C=C/C1=Cc2c(sc(NC(=O)CSc3n[nH]c(N)n3)c2C#N)C(C)(C)C1	3.9%	-0.6%	-1.4%	-4.4%	-5.2%	15.6%
Cc1ccc2oc(C(=O)Nc3nonc3C)c(C)c2c1	.	?	3.16µM*	?	7.57µM*	?
CC(C)CCN(C(=O)CCCSc1nc2ccccc2[nH]1)c1c(N)n(Cc2ccccc2)c(=O)[nH]c1=O	.	-1.2%	-6.1%	3.0%	2.0%	12.6%
Cn1cc(CNC(=O)c2cc(-c3ccc(Br)cc3)nc3ccccc23)cn1	.	8.2%	-0.2%	-10.1%	?	-2.0%
Cc1ccc(C(=O)N/N=C\c2ccc(OC(=O)c3cccs3)cc2)cn1	10.9%	3.6%	0.2%	4.8%	-2.1%	-5.0%
CNc1ccccc(-c2ccc3cc4c(cc3n2)OCO4)c1=O	.	?	?	?	3.38µM*	?
COC(=O)c1ccc(CSc2nccn2C)cc1	11.2µM*	18.4%	18.1%	13µM*	?	23.3%
N/C(=N\OC(=O)c1cccc(F)c1)c1cccc([N+](=O)[O-])c1	.	25.7%	20.6%	?	1.51µM*	8.5%
Cc1ccc(C)c(N(CC(=O)NC2CCCC2)C(=O)CCC(=O)Nc2cc(C)on2)c1	.	-0.4%	0.2%	-4.9%	-0.2%	2.3%
C=CCSc1n[nH]c(-c2ccc(OCCCC)cc2)n1	?	?	?	18.4µM*	15.1µM*	?
COc1ccc(/C=N/NC(=O)c2ccoc2C)cc1OC	12.6µM*	?	?	?	?	25.7%
O=C(CCCc1ccccc1)c1ccc2c(c1)OCCO2	-40.9%	-28.2%	-21.4%	?	0.0757µM*	-18.5%
Cc1ccc(SCCSc2nc(N)cc(=O)[nH]2)cc1	.	6.1%	13.4%	6.1%	?	-18.0%
CCc1c2c(nc3ccc(OC)cc13)OC(CC)C2 (stereo not given)	-18.9%	.	.	.	.	.
Cc1c(O)ccc(/C(Cc2ccc3ccccc3n2)=N\N)c1O	.	18.6%	17.1%	9.7%	15.1µM*	13.9%
COc1ccc(-c2c(C(F)(F)F)[nH]n3c(=O)cc(-c4ccccc4)nc23)cc1	.	-2.1%	1.5%	-8.4%	19µM*	6.8%
Cn1ncc(N=Cc2ccccc2)c1C(N)=O	.	-1.3%	11.7%	1.5%	-0.5%	-0.2%
